Reference: PubChem BioAssay AID686940 (The Scripps Research Institute Molecular Screening Center, 2013)
In all, about 370,000 compounds went through this assay and about 2,600 (0.7%) were called active. The full list was thinned out, with actives kept by preference. Unmarked numbers belong to inactive results.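 The calls were made as follows: active = inhibition above a per-plate cutoff, mean inhibition of test wells between control levels plus 3 SD (cut at about 38% in these data); inactive = the rest.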

Molecular target: COUP transcription factor 2 (Homo sapiens) (UniProt P24468)
Sequence (P24468 whole entry, looked up): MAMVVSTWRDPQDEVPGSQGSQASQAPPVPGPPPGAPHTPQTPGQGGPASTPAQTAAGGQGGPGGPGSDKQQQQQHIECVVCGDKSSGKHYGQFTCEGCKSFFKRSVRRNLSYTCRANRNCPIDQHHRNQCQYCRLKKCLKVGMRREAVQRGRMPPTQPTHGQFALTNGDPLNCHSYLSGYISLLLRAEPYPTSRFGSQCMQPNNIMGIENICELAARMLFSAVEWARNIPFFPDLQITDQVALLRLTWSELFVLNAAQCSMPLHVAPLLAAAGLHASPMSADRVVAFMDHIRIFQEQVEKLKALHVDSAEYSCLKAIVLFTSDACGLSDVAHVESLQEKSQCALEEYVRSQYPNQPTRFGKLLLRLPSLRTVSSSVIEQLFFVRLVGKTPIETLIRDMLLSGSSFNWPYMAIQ
Assay: NR2F2 transcriptional activity inhibitors, primary screen, cell-based, luciferase reporter, HEK293T, luminescence (AID 686940);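 also: cells cotransfected with COUP-TFII expression vector driving the NGFI-A reporter; 0% = median of COUP-TF2 test wells and 100% = reporter-only cells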
Details: HEK293T NGFI-A luciferase reporter, at 8.6 µM, hits give high values

| SMILES | inhibition |
| --- | --- |
| Cc1ccccc1CCC[C@@H](CC1CCCCC1)CN(C)C(=O)Oc1ccccc1 | 0.63% |
| COP(=O)(Sc1ccccc1)C(Cc1ccccc1)NC(=O)OCc1ccccc1 (stereo not given) | -13.2% |
| COc1ccc2c(c1)[C@@]13CCCCC1[C@@H](C2)NCC3 (stereo not given in full) | -12.9% |
| CCC/C(=N\O)c1c[nH]c2ccccc12 | -11.3% |
| O=c1c2ccccc2nc(CBr)n1-c1ccc(Cl)cc1 | 6.6% |
| COC1C(O)C(C)OC(OC2CCC3(C=O)C(CCC4C3CCC3(C)C(C5=CC(=O)OC5)CCC43O)C2)C1O (stereo not given) | 78.5% (active) |
| NCCc1ccc(S(=O)(=O)F)cc1 | 18.9% |
| CC(C)Oc1cccc(C(=O)C2CCCN(C3CCOCC3)C2)c1 (stereo not given) | -4.53% |
| COc1cc(OC)cc(C(=O)NCCN2CCC3(CC2)C(=O)NCN3c2ccccc2)c1 | 0.55% |
| Cc1cccc(NC(=O)OC2CN3CCC2CC3)c1 (stereo not given) | -3.61% |
| COC(=O)C1=C(c2ccc(-c3ccccc3)c(F)c2)C[C@@H]2CC[C@H]1N2C(=O)NCc1ccc(F)cc1 | 9.38% |
| Cc1ccc(P(=S)(c2ccc(C)o2)N2CCOCC2)o1 | -6.39% |
| Clc1ccc([C@@H]2CC3CCC2N3)cn1 (stereo not given in full) | -1.27% |
| CC1=CC(=Cc2sc3ccccc3[n+]2C)C=C(C)O1 | 71.6% (active) |
| O=C(C1CC(=O)N(C2CCCC2)C1)N1CCC2(CC1)OCCO2 (stereo not given) | -6.43% |
| Cc1cc(N2CCNC[C@@H]2C)ccc1N1CC[C@H](O)C1 | 14.6% |
| CCOc1ccc(-c2cc(C)[n+](CCN(CC)CC)c(-c3ccc(OCC)cc3)c2)cc1 | 65.8% (active) |
| CCN(CC)C(=O)[C@@H]1C=C2c3cccc4[nH]c(Br)c(c34)C[C@H]2N(C)C1 | 14.9% |
| CC(=NC1CCN(Cc2ccccc2)CC1)c1c(O)n(C)c(=O)n(C)c1=O | -7.27% |
| O=C(NCC1=C(c2ccc3ccccc3c2)C[C@@H]2CC[C@H]1N2Cc1ccco1)c1cccs1 | -9.66% |
| CC(=C1C(=O)c2ccccc2C1=O)N1CCN(CCN=Cc2c(O)n(C)c(=O)n(C)c2=O)CC1 | 13.2% |
| c1ccc(C(CN2CCCCC2)c2ccccc2)cc1 | 5.82% |
| CCC(C)(O)C(=O)OC1C(=O)OC2CC3C(C)=CC(=O)C(O)C3(C)C3C4(O)OCC23C1C(C)C4O (stereo not given) | 89.2% (active) |
| CO[C@H]([C@H](C)/C=C/N(C)C=O)[C@@H](C)C(=O)CC[C@H](C)[C@H](O)[C@H](C)[C@H]1OC(=O)/C=C/C(C)=C/[C@H](O)[C@H](OC)C[C@@H]2C=CC[C@@H](C[C@H](OC)[C@@]3(CO3)[C@@H](OC)C[C@@H](OC)[C@@H]1C)O2 | -21.1% |
| CCCCCCCCCCCCn1ccc(=N)cc1 | 81.1% (active) |
| CCC(C)NC1(c2ccccc2)CCCCC1 (stereo not given) | 6.15% |
| Brc1ccc2c(c1)CNCc1cnnn1-2 | -8.52% |
| CS(=O)(=O)N1CCC2CCNC2C1 (stereo not given) | 8.62% |
| C[C@]12CC[C@H](O)C[C@H]1CC[C@@H]1C2CC[C@]2(C)[C@@H](C3=CC(=O)OC3)[C@@H](O)C[C@]12O (stereo not given in full) | 44.1% (active) |
| O=S(=O)(c1ccccc1)N1CCC2CCNC2C1 (stereo not given) | 12.5% |
